Each structure is given as a SMILES string. Activity calls are given as the source filed them.

The results in this text go back to PubChem BioAssay.

Assay [1] can be described thus: small molecules captured by biotinylated probe aFSTL3 – biochemical, small-molecule microarray, fluorescence 635/667, stem cell growth factor project, primary screen (AID 1064).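 Also: measures binding of the biotinylated anti-FSTL3 antibody to printed compounds.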 As to conditions: higher = more signal.
A short description of assay [2]: binders from COS7 lysate, DM2A8 probe, primary screen, torsin A project, cell lysate, small-molecule microarray, fluorescence 635/667 (AID 1065). As to conditions: higher = more signal, COS7 lysate expressing mutant human TOR1A.
A short description of assay [3]: small molecules captured by biotinylated probe aFGF2 – biochemical, small-molecule microarray, fluorescence 635/667, stem cell growth factor project, primary screen (AID 1067).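 Also: measures binding of biotinylated aFGF2 protein to printed compounds on slides; z-score merges feature fluorescence and signal-to-noise across triplicate slides.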 As to conditions: higher = more signal.
The nature of assay [4]: small molecules captured by biotinylated probe aFGF10 – biochemical, small-molecule microarray, fluorescence 635/667, stem cell growth factor project, primary screen (AID 1071).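 Also: score merges 667 nm spot intensity and signal to noise from triplicate slides.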 As to conditions: higher = more signal.
Assay [5] addresses Neurogenic locus notch homolog protein 2 (Homo sapiens) (UniProt Q04721). Briefly: small molecules binding Notch2 protein – biochemical, small-molecule microarray, 635 nm fluorescence, stem cell growth factors, primary screen (AID 1073). As to conditions: higher = more signal.
For assay [6], the target named is Pro-neuregulin-1, membrane-bound isoform (Homo sapiens) (UniProt Q02297). Briefly: small molecules binding neuregulin-1 protein – biochemical, small-molecule microarray, fluorescence 635/667, psychiatric disease protein project, primary screen (AID 1075).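 Also: score combines 667 nm spot fluorescence with signal to noise.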 The following applies: NRG1 binding, 635 nm fluorescence, higher = more signal.
Assay [7] has as its system Neuregulin-1 EGF-like domain. Kind of assay: small molecules binding NRG1 EGF domain – biochemical, small-molecule microarray, 635 nm fluorescence, primary screen (AID 1081).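 Also: binding of the protein to compounds printed on small-molecule microarray slides.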 As to conditions: higher = more signal.
The nature of assay [8]: FRG1 expression reporter modulators in myotubes – cell-based, C2C12 myotubes, firefly/Renilla luciferase, luminescence, FRG1 inhibition for FSHD, primary screen (AID 1084). As to conditions: FRG1 promoter luciferase, higher = more signal, called active from +8 up or from −8 down.
Assay [9] is described as follows: small molecules captured by biotinylated probe aFST – biochemical, small-molecule microarray, fluorescence 635/667, stem cell growth factor project, primary screen (AID 1086).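 Also: score merges 667 nm fluorescence with signal-to-noise of each printed compound spot.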 The following applies: higher = more signal.
A short description of assay [10]: binders of probe aHhip on microarray, primary screen, stem cell growth factor project, biochemical, small-molecule microarray, fluorescence 635/667 (AID 1087).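 Also: score merges spot fluorescence at 667nm with spot signal to noise ratio.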 As to conditions: higher = more signal.
For assay [11], the system named is PRMT1 (protein arginine N-methyltransferase 1). Kind of assay: small molecules binding arginine methyltransferase PRMT1 – biochemical, small-molecule microarray, 635 nm fluorescence, primary screen (AID 1088).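 Also: binding of Prmt1 protein to compounds spotted on small-molecule microarray slides.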 As to conditions: higher = more signal.
Assay [12] is described as follows: growth effects on S. cerevisiae YJM789 – YJM789 clinical isolate, OD600, 24 h, basal, primary screen (AID 1089).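 Also: growth of clinical yeast isolate S. cerevisiae YJM 789 seeded 1000 cells per well; test concentration not given here.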 The following applies: higher = more signal, called active from +8 up or from −8 down.
The nature of assay [13]: S. pombe growth modifiers, basal conditions – strain 972, OD600, 24 h, no modulator, primary screen (AID 1090).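 Also: basal condition with compound alone and no growth modifier present; test concentration not given here.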 The following applies: S. pombe 972 growth, higher = more signal, called active from +8 up or from −8 down.
Assay [14] is described as follows: budding yeast growth modifiers under rapamycin – strain BY4716, OD600, 96 h, primary screen (AID 1091). Also: test concentration not given here. As to conditions: S. cerevisiae BY4716 + rapamycin, higher = more signal, called active from +8 up or from −8 down.
Assay [15] deals with Torsin-1A-interacting protein 2 (Homo sapiens) (UniProt Q8NFQ8). Briefly: small molecules binding lysate-expressed LULL1 – cell lysate, human LULL1 lysate, 635/667 nm fluorescence, primary screen (AID 1092).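 Also: probe is lysate of COS7 cells overexpressing human LULL1; score merges per-feature 667 nm fluorescence with signal-to-noise.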 The following applies: small-molecule microarray, hLULL1 lysate binding, 635 nm fluorescence; higher = more signal.
A short description of assay [16]: optical density change of DRC41 E. coli – strain DRC41, OD650, 24 h, E. coli filamentation project, primary screen (AID 1093).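 Also: MC1000 strain lacking acrAB efflux and sulA so SOS filamentation is blocked; test concentration not given here.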 As to conditions: E. coli DRC41 growth, higher = more signal, called active from +8 up or from −8 down.
Assay [17] can be described thus: probe aLefty2 binding to arrayed compounds – biochemical, biotinylated probe, 635/667 nm fluorescence, primary screen (AID 1094).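 Also: score merges spot fluorescence near 667 nm with spot signal-to-noise ratio.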 As to conditions: small-molecule microarray, higher = more signal.
For assay [18], the system named is Noggin (protein binding on small-molecule microarray). Kind of assay: small molecules binding Noggin protein – biochemical, 635/667 nm fluorescence, primary screen (AID 1095).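 Also: score merges 667 nm feature fluorescence with signal to noise over triplicate slides.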 As to conditions: 635 nm fluorescence, higher = more signal.
Assay [19] addresses Neurogenic locus notch homolog protein 3 (Homo sapiens) (UniProt Q9UM47). Kind of assay: small molecules binding NOTCH3 protein – biochemical, 635/667 nm fluorescence, primary screen (AID 1096). The following applies: small-molecule microarray, 635 nm fluorescence, higher = more signal.
A short description of assay [20]: probe aEGFR binding to arrayed compounds – biochemical, biotinylated probe, 635/667 nm fluorescence, primary screen (AID 1097).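 Also: probe is a biotinylated anti-EGFR antibody binding compounds printed on slides; score combines fluorescence near 667 nm and signal to noise of each spot.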 As to conditions: small-molecule microarray, higher = more signal.

Chain of Torsin-1A-interacting protein 2 (Homo sapiens) (Q8NFQ8 whole entry, looked up): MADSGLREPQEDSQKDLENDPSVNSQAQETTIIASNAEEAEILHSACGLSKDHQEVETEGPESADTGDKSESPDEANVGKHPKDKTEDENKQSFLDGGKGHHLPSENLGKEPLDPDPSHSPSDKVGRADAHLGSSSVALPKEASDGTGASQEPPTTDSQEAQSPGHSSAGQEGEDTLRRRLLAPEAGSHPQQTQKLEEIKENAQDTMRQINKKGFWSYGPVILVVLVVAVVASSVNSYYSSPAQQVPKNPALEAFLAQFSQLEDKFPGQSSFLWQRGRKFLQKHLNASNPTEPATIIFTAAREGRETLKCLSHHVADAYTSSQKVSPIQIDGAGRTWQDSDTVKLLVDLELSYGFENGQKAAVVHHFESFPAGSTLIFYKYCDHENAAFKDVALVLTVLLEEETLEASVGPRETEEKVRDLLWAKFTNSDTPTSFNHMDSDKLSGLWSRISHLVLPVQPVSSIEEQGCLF
Chain of Neurogenic locus notch homolog protein 3 (Homo sapiens) (Q9UM47 whole entry, looked up): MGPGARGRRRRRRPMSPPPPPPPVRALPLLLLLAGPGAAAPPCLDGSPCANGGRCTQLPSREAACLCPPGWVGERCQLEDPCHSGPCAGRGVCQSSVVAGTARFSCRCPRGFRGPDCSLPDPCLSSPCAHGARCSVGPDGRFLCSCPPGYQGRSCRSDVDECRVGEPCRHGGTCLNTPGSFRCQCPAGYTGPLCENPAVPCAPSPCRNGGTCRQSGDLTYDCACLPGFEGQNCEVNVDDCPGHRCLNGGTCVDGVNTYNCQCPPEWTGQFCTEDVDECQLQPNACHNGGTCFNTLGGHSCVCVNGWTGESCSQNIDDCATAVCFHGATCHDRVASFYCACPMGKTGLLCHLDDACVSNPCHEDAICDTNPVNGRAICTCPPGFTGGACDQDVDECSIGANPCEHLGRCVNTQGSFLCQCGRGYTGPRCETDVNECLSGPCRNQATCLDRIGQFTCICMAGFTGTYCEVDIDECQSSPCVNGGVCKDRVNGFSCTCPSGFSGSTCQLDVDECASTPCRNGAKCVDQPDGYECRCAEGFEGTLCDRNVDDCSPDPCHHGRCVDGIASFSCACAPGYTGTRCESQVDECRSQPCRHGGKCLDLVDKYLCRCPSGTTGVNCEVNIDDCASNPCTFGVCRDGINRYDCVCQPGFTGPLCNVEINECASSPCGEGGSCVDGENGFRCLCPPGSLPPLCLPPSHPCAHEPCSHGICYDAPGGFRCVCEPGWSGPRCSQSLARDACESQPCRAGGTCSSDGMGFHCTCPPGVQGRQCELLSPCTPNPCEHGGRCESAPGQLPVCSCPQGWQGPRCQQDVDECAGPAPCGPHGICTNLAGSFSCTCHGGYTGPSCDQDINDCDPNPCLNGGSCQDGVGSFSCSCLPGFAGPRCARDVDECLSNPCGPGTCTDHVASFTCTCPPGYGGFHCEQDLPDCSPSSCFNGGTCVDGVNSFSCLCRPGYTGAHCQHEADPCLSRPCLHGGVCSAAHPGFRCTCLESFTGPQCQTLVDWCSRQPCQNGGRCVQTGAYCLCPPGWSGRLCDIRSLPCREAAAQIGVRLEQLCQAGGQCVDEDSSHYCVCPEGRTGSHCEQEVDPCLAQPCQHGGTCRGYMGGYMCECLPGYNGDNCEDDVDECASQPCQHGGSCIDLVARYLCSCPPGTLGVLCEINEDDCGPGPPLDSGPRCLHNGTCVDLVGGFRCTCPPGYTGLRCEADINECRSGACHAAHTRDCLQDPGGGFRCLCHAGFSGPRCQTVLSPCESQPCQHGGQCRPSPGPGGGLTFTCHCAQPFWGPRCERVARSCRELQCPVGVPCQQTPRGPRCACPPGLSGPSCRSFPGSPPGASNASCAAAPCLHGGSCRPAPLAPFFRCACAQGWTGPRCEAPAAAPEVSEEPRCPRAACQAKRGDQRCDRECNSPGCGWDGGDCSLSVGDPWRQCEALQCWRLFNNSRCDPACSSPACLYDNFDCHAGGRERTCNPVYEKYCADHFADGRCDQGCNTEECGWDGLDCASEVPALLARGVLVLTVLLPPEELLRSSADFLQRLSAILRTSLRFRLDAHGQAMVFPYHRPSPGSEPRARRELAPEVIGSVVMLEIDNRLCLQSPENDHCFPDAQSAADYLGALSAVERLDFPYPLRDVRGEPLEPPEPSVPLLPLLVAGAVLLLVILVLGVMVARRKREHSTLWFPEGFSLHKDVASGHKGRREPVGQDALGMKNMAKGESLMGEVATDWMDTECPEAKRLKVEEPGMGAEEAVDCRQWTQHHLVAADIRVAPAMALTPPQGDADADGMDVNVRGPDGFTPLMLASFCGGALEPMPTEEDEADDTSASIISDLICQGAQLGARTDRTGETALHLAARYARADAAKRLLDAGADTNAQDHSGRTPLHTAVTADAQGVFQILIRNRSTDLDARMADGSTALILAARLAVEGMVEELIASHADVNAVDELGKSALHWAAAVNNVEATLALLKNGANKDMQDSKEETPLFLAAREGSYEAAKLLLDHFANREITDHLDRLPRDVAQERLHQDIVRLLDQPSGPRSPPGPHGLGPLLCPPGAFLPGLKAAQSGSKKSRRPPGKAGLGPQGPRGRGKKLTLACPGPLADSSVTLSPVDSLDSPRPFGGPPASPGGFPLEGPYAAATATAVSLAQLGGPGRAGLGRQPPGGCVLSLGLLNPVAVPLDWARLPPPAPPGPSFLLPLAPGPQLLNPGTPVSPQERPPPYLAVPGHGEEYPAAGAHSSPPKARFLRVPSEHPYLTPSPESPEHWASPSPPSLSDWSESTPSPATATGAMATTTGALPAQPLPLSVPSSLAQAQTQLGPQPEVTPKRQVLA
Chain of Pro-neuregulin-1, membrane-bound isoform (Homo sapiens) (Q02297 whole entry, looked up, the tested form may be a part, canonical isoform): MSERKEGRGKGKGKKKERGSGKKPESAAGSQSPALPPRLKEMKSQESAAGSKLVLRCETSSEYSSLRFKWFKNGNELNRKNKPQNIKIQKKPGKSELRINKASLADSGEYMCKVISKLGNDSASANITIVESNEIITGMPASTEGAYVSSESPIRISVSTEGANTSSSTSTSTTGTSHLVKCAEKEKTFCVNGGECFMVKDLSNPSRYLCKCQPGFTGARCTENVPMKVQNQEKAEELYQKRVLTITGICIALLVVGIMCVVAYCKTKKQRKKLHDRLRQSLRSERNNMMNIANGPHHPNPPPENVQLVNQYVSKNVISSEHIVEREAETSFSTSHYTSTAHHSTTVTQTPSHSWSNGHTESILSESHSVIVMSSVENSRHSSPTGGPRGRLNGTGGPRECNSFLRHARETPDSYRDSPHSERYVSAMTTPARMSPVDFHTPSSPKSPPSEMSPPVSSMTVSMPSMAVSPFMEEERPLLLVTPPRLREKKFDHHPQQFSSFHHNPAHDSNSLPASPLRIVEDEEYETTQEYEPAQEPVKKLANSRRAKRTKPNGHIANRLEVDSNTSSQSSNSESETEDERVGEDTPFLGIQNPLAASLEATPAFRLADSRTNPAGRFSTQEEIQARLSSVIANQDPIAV

Regarding `COCCOC(=O)N1C(=O)[C@@]2(c3cc(C#CC4(O)CCCCCC4)ccc31)[C@H](C(=O)NC[C@H](O)c1ccccc1)[C@H]1C(=O)O[C@H](c3ccccc3)[C@H](c3ccccc3)N1[C@@H]2c1ccccc1OCCO`, the composite z-score in assay [1] was -0.0213; in [2], 0.621; in assay [3] it was -0.0628; in assay [4] it was 0.695; in assay [5], 1.03; in assay [6] it was 1.29. Moreover, the composite z-score stood at 1.23 in [7]; 0.627 in assay [9]; 0.0044 in assay [10]; 1.55 in assay [11]; 2.69 in assay [15]; 0.101 in assay [17]. Further, the composite z-score in [18] is 1.3; in assay [19], 1.04; in assay [20], 0.0343. Also, the z-score in assay [8] was 0.153 (inactive); in assay [12], 2.64 (inactive); in assay [13] it was 0.623 (inactive); in [14] it was 6.84 (inactive); in [16] it was 1.97 (inactive).
Consider `CCOC(=O)C[C@H]1[C@H](OC(=O)Cc2ccc3c(c2)OCO3)[C@@H](NC(=O)c2ccc3ccccc3c2)c2cc(OCCCO)ccc2N1C(=O)c1ccc2ccccc2n1`, for which the composite z-score is -0.123 in assay [1]; 0.243 in assay [2]; -0.161 in assay [3]; 0.319 in assay [4]; 0.429 in assay [5]; 0.799 in [6]. Also, the composite z-score was 0.8 in assay [7]; 0.233 in assay [9]; -0.132 in assay [10]; 0.144 in assay [11]; 1.44 in assay [15]; -0.0865 in assay [17]. In addition, the composite z-score in assay [18] stood at 0.235; in assay [19] it was 0.808; in [20], 0.0343. Moreover, the z-score in [8] is -3.68 (inactive); in assay [12] it was -3.45 (inactive); in [13], -3.3 (inactive); in assay [14], -2.38 (inactive); in assay [16] it was 0.135 (inactive).
Regarding `O=C1N(CCS(=O)(=O)c2ccccc2)Cc2ccccc2[C@@H]2OC(c3ccc(OCCCO)cc3)=N[C@]12Cc1ccccc1`, the composite z-score in assay [1] stood at 1.02; in [2], 0.397; in assay [3] it was 0.196; in assay [4] it was 0.849; in assay [5], 1.5; in assay [6], 1.84. For the same compound, the composite z-score is 1.39 in [7]; 0.843 in assay [9]; -0.338 in assay [10]; 1.53 in assay [11]; 3.4 in assay [15]; 0.657 in [17]. The composite z-score in assay [18] is 1.1; in [19], 1.01; in assay [20] it was 0.442. For the same compound, the z-score in assay [8] was -2.88 (inactive); in [12], 2.44 (inactive); in assay [13], 1.46 (inactive); in assay [14], 9.7 (active); in assay [16], 0.552 (inactive).
For `COC(=O)C1=CC(c2ccc(CO)cc2)=CC(C2CC2)N(C)C=C1C(=O)OC` (stereo not given), the composite z-score is 0.315 in assay [1]; 0.903 in [2]; -0.0538 in assay [3]; -0.0649 in assay [4]; 0.115 in assay [5]; 1.61 in assay [6]. In addition, the composite z-score was 0.97 in assay [7]; 0.0593 in assay [9]; -0.0994 in [10]; 1.31 in assay [11]; 2.6 in [15]; -0.141 in assay [17]. Moreover, the composite z-score in assay [18] was -0.946; in [19], -0.464; in assay [20], -0.154. Further, the z-score is -1.67 (inactive) in [8]; -5.61 (inactive) in [12]; -4.93 (inactive) in [13]; -2.41 (inactive) in assay [14]; 0.585 (inactive) in assay [16].
For the compound `NC(=O)N1C(=O)C2C(C1=O)C1C=C(c3ccc(CO)cc3)C2C(C2CC2)N1Cc1cc2c(cc1Br)OCO2` (stereo not given), the composite z-score in assay [1] is 0.567; in [2], 0.778; in [3], -0.105; in [4], -0.277; in [5], -0.204; in [6] it was 0.976. Also, the composite z-score in [7] was 0.887; in assay [9], 0.0417; in assay [10] it was -0.0237; in [11] it was 0.364; in assay [15], 1.86; in assay [17], 0.0834. In addition, the values for the composite z-score in assay [18], in [19] and in assay [20] were 0.176, 0.623 and -0.0975, respectively. The z-score in assay [8] is -2.01 (inactive); in [12], -0.779 (inactive); in assay [13] it was -3.29 (inactive); in [14], -1.32 (inactive); in [16], 1.19 (inactive).
With `O=C(O)[C@H]1C[C@H]2C(=O)N[C@@H](Cc3ccccc3)C(=O)N2[C@H]1c1ccc(O)cc1`, the composite z-score in assay [1] was 1.01; in assay [2] it was 0.419; in assay [3] it was -0.0943; in [4] it was -0.769; in assay [5], -1.42; in assay [6] it was 0.511. The composite z-score is 1.24 in [7]; 0.16 in assay [9]; -0.136 in [10]; 1.32 in assay [11]; 2.54 in assay [15]; -0.0572 in assay [17]. Further, the composite z-score in [18] is 0.108; in assay [19], 0.321; in assay [20] it was 0.064. For the same compound, the z-score in assay [8] is 1.02 (inactive); in [12] it was -0.261 (inactive); in assay [13], -0.784 (inactive); in [14], -0.322 (inactive); in [16], 0.906 (inactive).
